Among all 52,000 compounds or so, about 4,300 (8.3%) were called active. This is one part of a sample in which actives are shown more often than they occur. Cut-off read from the data, not from the text of the source: active = survival mostly below about 52% (no sharp cut-off); inactive = mostly above about 56%.
Test system: DeltatarO mutant
Test: S. aureus survival, RN4220 and DeltatarO strains – OD600, teichoic acid synthesis inhibitors, primary screen (AID 463173)
Settings: S. aureus RN4220 wild type/DeltatarO growth, OD600, 18 h, hits give low values, screened at 18.75 µg/mL (by protocol)

| Compound | survival |
| --- | --- |
| CCOC(=O)c1cnc2c(C)cc(C)cc2c1Nc1ccc(N2CCOCC2)cc1 | 14% (active) |
| COc1ccccc1N1CCN(c2ncc3c(n2)CCN(Cc2ccccc2F)C3)CC1 | 89% (inactive) |
| COc1cccc(N2C(=O)C(CC(=O)Nc3ccc(F)cc3)N(CCC3=CCCCC3)C2=O)c1 (stereo not given) | 53% (inactive) |
| CCNC(=O)c1cnc2sc(N3CCCCCC3)nn2c1=O | 81% (inactive) |
| Cc1ccc(CNC(=O)C2CCN(C(=O)N3CC(C)Oc4ccc(Cl)cc43)CC2)cc1 (stereo not given) | 57% (inactive) |
| COc1ccc(NC(=O)Cn2cc(C(=O)c3ccccc3)c(=O)c3cc(OC)ccc32)c(OC)c1 | 92% (inactive) |
| COc1ccc(OC)c(NC(=O)Cc2c(C(=O)O)[nH]c3ccc(Cl)cc23)c1 | 54% (inactive) |
| CC(C)(C)OC(=O)N1CCC(c2c(C(=O)N3CCN(c4ccccc4)CC3)cnn2-c2ccccc2)CC1 | 81% (inactive) |
| O=C(NCc1ccccc1F)C(=O)NCC(c1ccco1)S(=O)(=O)c1cccs1 (stereo not given) | 25% (active) |
| COc1ccc(CCN2C(=O)c3[nH]nc(-c4ccccc4O)c3C2c2ccc(O)c(OC)c2)cc1 (stereo not given) | 30% (active) |
| Cc1cccc(-n2ncc(C(=O)NCc3ccco3)c2C2CCN(C(=O)OC(C)(C)C)CC2)c1 | 81% (inactive) |
| COc1ccc(CCNc2oc(/C=C/c3ccc(OC)c(OC)c3)nc2C#N)cc1 | 90% (inactive) |
| Cc1cc(C)cc(N2C(=O)CC(c3ccc(C(F)(F)F)cc3)C3=C2COC3=O)c1 (stereo not given) | 72% (inactive) |
| CCOC(=O)c1c(S(=O)(=O)NCC(=O)Nc2cccc(CC)c2)c(C)n(C)c1C | 84% (inactive) |
| CCOc1cc(CNCCSc2nnnn2C)cc(Cl)c1OCc1ccc(Cl)cc1 | 2% (active) |
| Cc1cc(C)cc(Nc2nc3ccccc3nc2-n2nc(C)cc2C)c1 | 23% (active) |
| COc1cc(NC(=O)N(Cc2ccco2)C2CCN(C(C)=O)CC2)cc(OC)c1OC | 134% (inactive) |
| CCOC(=O)c1ccc(Nc2c(-c3cccc(O)c3)nc3nc[nH]n23)cc1 | 46% (active) |
| Cc1cn2c(=O)cc(COc3ccc(NC(=O)c4cccc(F)c4)cc3)nc2s1 | 125% (inactive) |
| COc1cccc(CNC(=O)Cn2cc3c(n2)-c2c(oc(C(=O)N4CCCC4)c2C)CC3)c1 | 76% (inactive) |

| Compound | survival |
| --- | --- |
| O=C(Nc1ccc(F)c(Cl)c1)N1CCC2(CC1)Oc1ccccc1C(=O)N2Cc1ccccc1F | 55% (inactive) |
| Cc1ccc(N2CCN(C(=O)NCc3noc4ccc(C)cc34)CC2)c(C)c1 | 54% (inactive) |
| O=C(CN(c1ccc2c(c1)OCCO2)S(=O)(=O)c1ccccc1)NCc1ccco1 | 85% (inactive) |
| COc1ccc(NC(=O)C2CCN(c3nc4ccccc4[nH]3)CC2)cc1OC | 66% (inactive) |
| CN1CCN(c2oc(-c3ccc(COc4ccc(Cl)cc4)o3)nc2C#N)CC1 | 45% (active) |
| CC(C)NC(=O)c1ccc(-n2c(-c3ccccc3)cc3c2CCCCC3)cc1 | 108% (inactive) |
| CCC(=O)Nc1ccccc1-c1nc2ccccc2n(CC(=O)c2ccc(C)c(C)c2)c1=O | 33% (active) |
| COc1ccc(-c2nc3ccccc3o2)cc1NC(=O)c1cccc2c(Cl)cccc12 | 52% (inactive) |
| COc1cccc(N2CCN(C(=O)CN3CCSc4ccccc43)CC2)c1 | 83% (inactive) |
| CN(Cc1ccco1)S(=O)(=O)c1nnc(NC(=O)c2ccccc2)s1 | 23% (active) |
| O=C1COc2cc(S(=O)(=O)NCc3ccco3)c(Cl)cc2N1 | 98% (inactive) |
| Cc1ccc(CN2CCSc3ccc(C(=O)N4CCN(c5cc(C)ccc5C)CC4)cc32)cc1 | 25% (active) |
| Cc1cc(NC(=O)c2cccn2-c2nnc(N3CCCCC3)s2)ccc1Br | 117% (inactive) |
| CC1CCc2c(sc3nnn(Cc4ccccc4Cl)c(=O)c23)C1 (stereo not given) | 13% (active) |
| CC1=C(C(=O)NCc2ccccc2Cl)C2(CCCCCC2)OC1=O | 49% (inactive) |
| COc1ccc(N2CCN(C(=O)c3cc4sccc4n3Cc3ccccc3)CC2)cc1 | 92% (inactive) |
| Cc1ccc(NC(=O)CSc2ncnc3c2sc2ccccc23)cc1C | 113% (inactive) |
| O=C(CN1C(=O)CSC1=O)c1ccccc1 | 88% (inactive) |
| CCOC(=O)c1oc2ccc(S(=O)(=O)n3nc(-c4cc(OC)c(OC)c(OC)c4)cc3N)cc2c1C | 73% (inactive) |
| COc1ccccc1N(CC(=O)NCCSCc1ccccc1)S(C)(=O)=O | 70% (inactive) |

| Compound | survival |
| --- | --- |
| Cc1cc(C)c(/C=C/c2onc(C)c2S(=O)(=O)N2CCC(C(=O)Nc3ccc(Cl)c(C(F)(F)F)c3)CC2)c(C)c1 | 67% (inactive) |
| Cc1ccc(NC(=O)N2CCN(C(=O)c3nsc4ccccc34)CC2)cc1C | -5% (active) |
| Cc1ccccc1CNC(=O)C(=O)NCC(c1ccco1)S(=O)(=O)c1ccccc1 (stereo not given) | 92% (inactive) |
| Cc1c(NC(=O)c2sc3ccccc3c2Cl)cccc1-c1nc2ccccc2o1 | 53% (inactive) |
| Cc1ccc(Nc2c3c(nc4nncn24)CCC3)cc1C | 55% (inactive) |
| CCOc1ccc(NC(=O)CSc2ncc(S(=O)(=O)c3ccc(F)c(C)c3)c(=O)[nH]2)cc1 | 58% (inactive) |
| Cc1cccc(OCC(=O)NC(Cc2c[nH]c3ccccc23)C(=O)O)c1C (stereo not given) | 48% (inactive) |
| COc1ccc(C(=O)Nc2ccc3nc4c(c(Nc5ccccc5OC)c3c2)CCCC4)c(OC)c1 | 48% (active) |
| COc1ccc(Br)cc1C(=O)Nc1ccc(-c2nc3cc(Cl)ccc3o2)cc1 | 43% (active) |
| Cc1ccc(CCNC(=O)CCCn2c(=O)c3ccccc3n(CC(=O)Nc3cc(Cl)ccc3C)c2=O)cc1 | 116% (inactive) |
| Cc1cccc(-c2nc(N3CCN(c4ccc(F)cc4)CC3)c3ccccc3n2)c1 | 54% (inactive) |
| CC1(C)CC(=O)C2=C(C1)NC1=C(C(=O)CC(C)(C)C1)C2c1ccc2c(c1)OCO2 | 96% (inactive) |
| COc1ccc(OCc2nnc(SCC(=O)NCc3ccco3)o2)cc1 | 85% (inactive) |
| CN1C(=O)N(C)C2(CC1(C)C)CC(C)(C)N(C)C(=O)N2C | 102% (inactive) |
| COc1ccc(NS(=O)(=O)c2cc(-c3onc(C)c3C)ccc2C)c(OC)c1 | 89% (inactive) |
| CN1CCN(C(=S)NCC2CCCO2)CC1 (stereo not given) | 64% (inactive) |
| CC(=O)c1cccc(Nc2c3c(nc4nc(-c5cccs5)nn24)CCCC3)c1 | 95% (inactive) |
| CCC(Sc1nnc2c(n1)[nH]c1ccccc12)C(=O)Nc1ccccc1OC (stereo not given) | 56% (inactive) |
| CCCCn1c(=NC(=O)c2cc3ccccc3o2)c(C(=O)OCC)cc2c(=O)n3ccccc3nc21 | 107% (inactive) |
| Cc1ccc(-n2nc(C(=O)N3CCN(c4cccc(C(F)(F)F)c4)CC3)c3c4ccccc4n(C)c3c2=O)cc1 | 95% (inactive) |

Reference: PubChem BioAssay AID463173 (ICCB-Longwood Screening Facility, Harvard Medical School, 2010)
